Compounds with a hit are over-represented: about 9.2% of the library has one in this group of screens.
FLuc modulator: inhibits or activates purified firefly luciferase, miR-21 counter-screen; AID 588342; hit rate 6.9% among 360,000; purified FLuc, Km substrates, luminescence inhibition; Potency, µM (highest dose often 57.5 µM), without a hit: at the top dose activity change, negative = inhibition, most hits filed as inhibitors; P08659;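 also: plate controls were vehicle for no effect and reference inhibitor for full effect; nearly all actives have a fitted effect of over 55% in size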
Target sequence (P08659 whole entry, looked up): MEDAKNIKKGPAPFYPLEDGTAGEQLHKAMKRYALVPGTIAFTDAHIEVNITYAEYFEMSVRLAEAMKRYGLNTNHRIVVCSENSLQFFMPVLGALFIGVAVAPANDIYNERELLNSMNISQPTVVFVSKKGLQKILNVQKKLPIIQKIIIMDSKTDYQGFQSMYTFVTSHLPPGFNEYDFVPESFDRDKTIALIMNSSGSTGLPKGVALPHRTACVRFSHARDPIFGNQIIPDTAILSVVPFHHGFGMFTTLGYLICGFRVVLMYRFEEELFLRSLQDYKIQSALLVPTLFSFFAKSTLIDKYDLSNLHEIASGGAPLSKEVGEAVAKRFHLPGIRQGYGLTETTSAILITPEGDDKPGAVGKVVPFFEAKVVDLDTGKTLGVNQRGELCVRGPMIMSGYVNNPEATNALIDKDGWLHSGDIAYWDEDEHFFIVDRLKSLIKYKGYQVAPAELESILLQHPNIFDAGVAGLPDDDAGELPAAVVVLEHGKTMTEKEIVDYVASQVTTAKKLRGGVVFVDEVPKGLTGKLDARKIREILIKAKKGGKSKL
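Purified P. pyralis luciferase, 10 nM final, with Km-level 10 uM D-luciferin and 10 uM ATP in 50 mM Tris acetate pH 7.5, 10 mM Mg acetate, 0.01% Tween-20, 0.05% BSA; 6-point qHTS titration about 60 µM downward; luminescence read.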
Rab9 promoter act: activators of Rab9 promoter; Potency, µM (doses to about 9.22 µM), for the others: at the top dose activation, negative = inhibition, most hits filed as activators; Huh7 Rab9 promoter-luciferase reporter, luminescence, 24 h; hit rate 2.8% among 320,000; also: % of control where 0% means no effect; nearly all actives have a fitted effect of over 60% in size
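Huh7 cells stably carrying a Rab9 promoter-luciferase reporter, 1500 cells per well in OP-MEM I with 10% FBS, treated with compound 24 hours at 37C. Luciferase activity read by luminescence after 10 minutes with Amplite reagent.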
ELG1 DNA repair: blocks ELG1-dependent DNA repair in HEK293T cells. Potency, µM (top dose mostly 46.1 µM), for the others: at the top dose activity change, negative = inhibition, most hits filed as inhibitors. AID 504467. HEK293T ELG1-luciferase reporter, luminescence, 16 h; DNA damage induced by 5-fluorouridine. hit rate 2.3% among 330,000; also: % is scaled to controls: 0 for no effect and ±100 for the full control effect; nearly all actives have a fitted effect of over 55% in size
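Quantitative HTS, concentration-response format. 2,000 cells/well co-treated with 5-fluorouridine and compound, 16 hr in 5% CO2 at 37 °C; ONE-Glo luminescence read after 30 min.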
ELG1 genotox: genotoxicity induction in ELG1-luciferase HEK293T cells; AID 504466; HEK293T ELG1-luciferase reporter, luminescence, 16 h; Potency, µM (doses to about 46 µM), without a hit: at the highest dose activity change, positive = activation, hits mostly activators; hit rate 1.3% among 330,000; also: % of control where 0% means no effect; nearly all actives have a fitted effect of over 60% in size
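Luminescence read-out: rising ELG1-luciferase signal, reflecting elevated ELG1 protein under genetic stress, flags genotoxic compounds. Cells were treated for 16 hr at 37 °C before ONE-Glo detection.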
NPC1 prom act: NPC1 promoter activation; Huh7 NPC1 promoter luciferase reporter, 24 h; Potency, µM (titrated, usually from 9.22 µM), without a hit: top-dose activation, usual class: activators; hit rate 2.4% among 320,000; AID 485313; also: % of control where 0% means no effect; nearly all actives have a fitted effect of over 60% in size
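Quantitative HTS used a cell-based reporter: Huh7 cells stably bearing the NPC1 promoter upstream of luciferase were treated with compounds for 24 h, and promoter activation was read as luminescence.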
SMN2 splice enh: enhancers of SMN2 splice variant expression. Potency, µM (highest dose often 46.1 µM), inactives show top-dose activity change, positive = activation, usual class: activators. AID 1458. hit rate 2.8% among 210,000. HEK293 SMN2-luciferase splicing reporter, luminescence, 30-36 h; also: % of control where 0% means no effect; nearly all actives have a fitted effect of over 55% in size
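HEK293 cells carry an SMN2 minigene-luciferase reporter in which exon 7 inclusion puts luciferase in frame. Cells were seeded at 2000 cells/well, attached for 10-12 hours, then exposed to compounds for 30-36 hours at 37C before ONE-Glo luminescence.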
* hit, by the source's call; ? = inconclusive; · = no result shown; [ ] = another dose, or the depositor's remark. Calls follow the shape of the dose curve; as a rule, active = well fitted curve in the direction sought with a large enough effect; inconclusive = small, poorly fitted or top-dose-only effect, or another doubt; inactive = no such curve, though single readings can be large; an effect the other way counts as inactive or inconclusive. Potency is read from the fitted curve at half-maximal effect.

SMILES	FLuc modulator	Rab9 promoter act	ELG1 DNA repair	ELG1 genotox	NPC1 prom act	SMN2 splice enh
CC(C)(C)n1ncc2c(=O)n(Cc3cc(F)c(F)cc3Cl)cnc21	-1%	·	·	·	·	·
CNC(=O)Cn1c(=O)c2cccn2c2ccc(F)cc21	1%	·	·	·	·	·
CCc1ccc(Nc2nnc(SCC(=O)NCCN3C(=O)CSC3=O)s2)cc1	1.9µM*	?	?	?	28%	11µM*
O=C(CNC(=O)c1ccc(Br)o1)NCc1ccc(Cl)cc1Cl	-14%	-5%	12%	11%	-4%	·
COc1cc(-c2nc3ncccn3c2Nc2ccc(C)cc2C)ccc1O	-17%	·	·	·	·	3%
COc1ccc(N2CCN(S(=O)(=O)CCNC(=O)c3c(F)cccc3Cl)CC2)cc1	0%	·	·	·	·	·
COc1ccc(CNC(=O)C(C)OC(=O)CCN2C(=O)C3CC=CCC3C2=O)cc1 (stereo unspecified)	-2%	1%	21%	0%	-4%	·
Cc1ccc(C(=O)Nc2ccc3c(c2)OCO3)cc1S(=O)(=O)N1CCOCC1	?	29%	?	0%	?	·
CC(C)c1ccc(N(CC(=O)NCCSC(C)(C)C)S(C)(=O)=O)cc1	?	24%	?	?	22%	0%
Cn1c(COc2ccc(F)cc2)nc2ccccc21	13µM*	3.5µM*	?	?	2.5µM*	·
O=C(CSc1nnc(-c2ccco2)o1)N1CCOCC1	-6%	3%	?	0%	0%	18%
COC(=O)c1ccc(OC)c(CN2CCCN(Cc3ccc(C)cc3)S2(=O)=O)c1	-10%	·	·	·	·	·
Cc1cccc(C)c1NC(=O)CN(C)C(=O)c1ccc(COc2ccccc2)cc1	-19%	25%	?	4%	16%	·
CCn1c(SCC(=O)Nc2cccc(OC)c2)nc2ccccc2c1=O	-1%	-2%	23µM*	-1%	-1%	·
CCNC(=S)N(CCc1ccccc1C)Cc1cc2cc(OC)c(OC)cc2[nH]c1=O	2%	1%	9.2µM*	-2%	0%	-1%
Cc1cc(C(=O)Nc2ccc3[nH]ccc3c2)no1	11µM*	2.8µM*	?	?	2.2µM*	·
COc1ccc(C(=O)COC(=O)CCn2nnc(-c3cccc(O)c3OC)n2)cc1	9.5µM*	4%	0%	11%	-1%	-1%
Cc1ccc(Br)cc1S(=O)(=O)N1CCN(c2ccccc2)CC1	1%	-1%	-3%	-3%	12%	-6%
Cc1ccc(-c2nnc(Nc3ccc(C(=O)N(C)C)cc3)c3ccccc23)cc1S(=O)(=O)NC(C)(C)CO	21µM*	15%	8%	3%	5%	·
COc1ccc(C(=O)/C=C/c2ccccc2)c(O)c1	6µM*	?	?	-3%	?	-19%
O=[N+]([O-])c1cccc(NC(=S)Nc2nc(-c3ccccc3Cl)cs2)c1	-2%	-4%	?	-11%	-8%	·
O=C(NCc1cccnc1)C(C(=O)c1ccc(F)cc1)n1ccccc1=O (stereo unspecified)	-2%	16%	0%	18µM*	2%	6%
Cc1cccc(OCCC(=O)NNC(=O)c2ccoc2C)c1	1%	-1%	9%	-3%	-4%	·
c1cncc(-c2nnc(-c3cccs3)o2)c1	-14%	?	?	11%	15%	1%
CC1=NN(c2ccccc2)C(=O)/C1=C\C=C1\N(C)c2ccccc2C1(C)C	-20%	-9%	?	-12%	-3%	-48%
SMILES	FLuc modulator	Rab9 promoter act	ELG1 DNA repair	ELG1 genotox	NPC1 prom act	SMN2 splice enh
c1ccc(C2Nc3cccc4cccc(c34)N2)cc1	15µM*	22%	-5%	-3%	?	·
CS(=O)(=O)N1CCc2cc(NC(=O)c3ccc(Cl)cc3Cl)ccc21	19µM*	15%	16%	0%	5%	9%
Cc1ccccc1OCc1nc(-c2ccc(Br)o2)no1	17µM*	8%	?	?	11%	11%
CCCCC(=O)Nc1nnc(/C=C/c2ccc(OC)cc2)s1	-12%	20%	-5%	9%	16%	·
COCCNC(=O)C(c1ccncc1)N(C(=O)c1sc(C)nc1C)c1cccc(C)c1 (stereo unspecified)	-18%	13%	?	8%	11%	20%
COc1cc(OC)cc(-c2nc3ccccc3c(=O)o2)c1	?	-6%	1%	-5%	-3%	-13%
O=C(Nc1ccc2oc(-c3ccc4ccccc4c3)nc2c1)c1ccc(Cl)c(Cl)c1	-7%	·	·	·	·	3%
COc1ccc(-n2nc([N+](=O)[O-])c(=NCc3ccco3)n2O)cc1	?	1.4µM*	?	?	3.5µM*	·
CC[C@@]1([N+](=O)[O-])C[C@H]2C=C[C@@H]1C2	·	·	·	·	·	-6%[9.22 µM]
N=c1c(C(=O)NCCN2CCOCC2)cc2c(=O)n3ccccc3nc2n1CCc1ccccc1	0%	-1%	7%	-2%	12%	·
O=Cc1c(-c2ccccc2)cc2oc3ccccc3cc1-2	0.76µM*	3.5µM*	?	3.7µM*	26%	·
Cc1ccccc1C(=O)N1CCC(C(=O)Nc2ccc(S(=O)(=O)N3CCCCC3)cc2)CC1	0%	-3%	15µM*	-9%	-4%	·
CCn1nc(C(=O)Nc2ccc(S(=O)(=O)Nc3ncccn3)cc2)c2ccccc2c1=O	-7%	2%	?	10%	1%	32%
COc1cc(/C=C/c2sc3ccccc3[n+]2CCCS(=O)(=O)[O-])ccc1O	13µM*	-3%	-11%	-5%	-9%	-43%
COc1ccc(-c2ccc(C#N)c(SCC(=O)NCc3ccco3)n2)cc1OC	-1%	-3%	?	0%	-4%	·
COc1cc(CN2CCN(Cc3ccc([N+](=O)[O-])cc3)CC2)c([N+](=O)[O-])cc1OC	-1%	-12%	18µM*	-8%	-17%	-61%
O=c1[nH]c2ccccc2c2cn(-c3ccccc3)nc12	13µM*	?	?	?	2.8µM*	·
COC(=O)c1ccc2c(CCO)c[nH]c2c1	24µM*	29%	?	?	?	·
Cc1cccc2sc(NC(=O)C3CCCO3)nc12 (stereo unspecified)	?	?	?	?	?	20µM*
O=C1CN(C(=O)/C=C/c2ccccc2F)c2ccccc2N1	?	28%	?	13%	12%	20%
COc1ccc(CC(=O)Nc2ccc(-c3cn4ccc(C)cc4n3)cc2)cc1	?	?	?	21µM*	?	-5%
Cc1cc(=O)[nH]c2nnc(-c3ccc(Br)cc3)n12	0.95µM*	?	?	?	2.8µM*	·

Screens as filed in PubChem.
